Data: PubChem BioAssay AID488794 (Sanford-Burnham Center for Chemical Genomics, 2010)
Hit rate of the full screen: of about 1,000 compounds, about 550 (55%) were called active. So high a share suggests a set chosen from earlier hits. These entries were drawn from the full list. Values without a mark were called inactive. Cut-off read from the data, not from the text of the source: active = inhibition above about 50%; inactive = the rest.

assay: yeast-expressed human NALP3 blockade, retest – luminescence, single concentration, confirmation (AID 488794); details: yeast expressing human NALP3, luminescence read-out; at 10 µM; active compounds read high

| Compound | inhibition |
| --- | --- |
| CCCCCCCCCCCCn1ccc(=N)cc1 | 82.8% (active) |
| Cc1ccc(-c2nc3ccccc3c(=O)n2-c2ccc(Br)cn2)cc1 | 45.7% |
| Cc1cc2ccccn2c1C(C[N+](=O)[O-])c1c(F)cccc1Cl (centres undefined) | 23.2% |
| O=C1/C(=C\c2ccc3c(c2)OCO3)N2CCC1CC2 | 35% |
